Results published in PubChem BioAssay (Tox21).
Inconclusive results are not listed. The source made the active and inactive calls. Unless noted, calls follow the shape of the full dose curve.

How the values were obtained:
[1] = qHTS assay to identify small molecule antagonists of the vitamin D receptor (VDR) signaling pathway - cell viability counter screen (AID 743225; active = well fitted curve in the direction sought with a large enough effect in the repeat runs; an effect the other way counts as inactive or inconclusive; also: nearly all actives have a fitted effect of over 50% in size)
Procedure, shortened: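 Same-well multiplex: following 16 h treatment of HEK 293T cells carrying a UAS-driven beta-lactamase reporter with compound and agonist (3 nM final), and a 2 h FRET substrate step, CellTiter-Glo was added and luminescence read after 30 min.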

[2] = qHTS assay to identify small molecule agonists of the NFkB signaling pathway (AID 1159509; active = well fitted curve in the direction sought with a large enough effect in the signal ratio in the repeat runs, not every such curve was filed as active; the % refers to the signal ratio; also: series mostly up to about 61 µM)
Procedure, shortened: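 Readout: FRET fluorescence, 405 nm excitation, 460/530 nm emission; beta-lactamase expression disrupts FRET. Cells: ME-180 stably carrying NF-kB-driven bla reporter. Compound exposure 5 hr, 37 C, 5% CO2.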

[3] = qHTS assay to identify small molecule agonists of the NFkB signaling pathway - cell viability counter screen (AID 1159515); also: series mostly up to about 61 µM; nearly all actives have a fitted effect of over 55% in size
Procedure, shortened: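 Plate 2,000 NFkB-bla ME-180 cells/well; incubate overnight. Add compounds, 5 hr at 37 C. Add FRET substrate, 1.5 hr RT. Add CellTiter-Glo, 30 min RT; read luminescence.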

[4] = qHTS assay to identify small molecule agonists of the endoplasmic reticulum stress response signaling pathway (AID 1159516; active = well fitted activation curve with a large enough effect in the signal ratio in the repeat runs, not every such curve was filed as active; the % refers to the signal ratio)
Procedure, shortened: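 Beta-lactamase expression from the ER stress response element in HeLa reporter cells is quantified with the LiveBLAzer B/G FRET substrate, read at 405 nm excitation after 2 hr at room temperature, following 5 hr compound treatment at 37 C.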

[5] = qHTS assay to identify small molecule agonists of the endoplasmic reticulum stress response signaling pathway - cell viability counter screen (AID 1159517); also: series mostly up to about 61 µM; nearly all actives have a fitted effect of over 50% in size
Procedure, shortened: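 Steps: seed 1,500 ESRE-bla HeLa cells per well; incubate overnight at 37 C, 5% CO2; add compounds in DMSO for 5 hr; run FRET substrate 2 hr RT; add CellTiter-Glo, wait 30 min, read luminescence.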

[6] = qHTS assay to identify small molecule antagonists of the retinoid-related orphan receptor gamma (ROR-gamma) signaling pathway - cell viability counter screen (AID 1159520; active = well fitted curve in the direction sought with a large enough effect in the repeat runs; an effect the other way counts as inactive or inconclusive; also: nearly all actives have a fitted effect of over 50% in size)
Procedure, shortened: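 Tet-on ROR gamma CHO cells were given compounds for 2 hr, then doxycycline hyclate at 1 uM final, and incubated 16 hr at 37 C. Viability was measured as ATP content by CellTiter-Glo luminescence.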

[7] = target: Nuclear receptor ROR-gamma (Homo sapiens) (UniProt P51449); assay: qHTS assay to identify small molecule antagonists of the retinoid-related orphan receptor gamma (ROR-gamma) signaling pathway (AID 1159521; active = well fitted curve in the direction sought with a large enough effect in the repeat runs; an effect the other way counts as inactive or inconclusive;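 also: CHO cells with doxycycline inducible ROR-gamma driving an RORE luciferase reporter; top concentration of the series differs between compounds; nearly all actives have a fitted effect of over 50% in size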)
Procedure, shortened: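 Inducible-expression reporter assay: doxycycline (1 uM final) switched on RORγ in CHO cells bearing a ROR response element-luciferase construct, with test compounds present from 2 h beforehand. Decreased luminescence after 16 h defined antagonist activity.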

[8] = qHTS assay to identify small molecule agonists of the AP-1 signaling pathway - cell viability counter screen (AID 1159525); also: nearly all actives have a fitted effect of over 55% in size
Procedure, shortened: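 Same-well cytotoxicity counter screen of the Tox21 10K library in ME-180 cells. The readout is ATP-dependent luminescence after 5 h compound treatment. Data are normalised to DMSO and tetra n-octyl ammonium bromide controls.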

[9] = qHTS assay to identify small molecule agonists of the AP-1 signaling pathway (AID 1159526)
[10] = qHTS assay to identify small molecule agonists of the vitamin D receptor (VDR) signaling pathway - cell viability counter screen (AID 743224; active = well fitted curve in the direction sought with a large enough effect in the repeat runs; an effect the other way counts as inactive or inconclusive)
Procedure, shortened: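 In parallel with the bla FRET readout, cytotoxicity toward VDR-bla cells after 16 h compound exposure was assessed by CellTiter-Glo, with luminescence recorded after a 30 min room-temperature incubation.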

Measured: Potency

OC(CCN1CCCCC1)(c1ccccc1)C1CC2C=CC1C2 (stereo unspecified)
inactive: [1] | [2] | [3] | [4] | [5] | [6] | [7] | [8] | [9]

CC(=O)Nc1ccc(S(N)(=O)=O)cc1
inactive: [1] | [2] | [3] | [4] | [5] | [6] | [7] | [8] | [9]

Cc1cc(O)cc2c1O[C@](C)(CCC[C@H](C)CCC[C@H](C)CCCC(C)C)CC2
inactive: [10] | [2] | [3] | [4] | [5] | [7] | [8] | [9]

NC(CSCC(=O)O)C(=O)O (stereo unspecified)
inactive: [1] | [2] | [3] | [4] | [5] | [6] | [7] | [8] | [9]

COC(=O)NN
inactive: [1] | [2] | [3] | [4] | [5] | [6] | [7] | [8] | [9]

CC(=O)CC(C)C
inactive: [1] | [2] | [3] | [4] | [5] | [6] | [7] | [8] | [9]

CC/C=C\CCOC(C)=O
inactive: [1] | [2] | [3] | [4] | [5] | [6] | [7] | [8] | [9]

Cc1cc2c(cc1S(N)(=O)=O)S(=O)(=O)CCC2
inactive: [1] | [2] | [3] | [4] | [5] | [6] | [7] | [8] | [9]
